# Data: PubChem BioAssay (NCATS)
# Records with an inconclusive call do not appear. Entries that show only a call come without a potency. Calls of active or inactive are those of the source. Calls follow the shape of the dose curve; as a rule, active = well fitted curve in the direction sought with a large enough effect; inconclusive = small, poorly fitted or top-dose-only effect, or another doubt; inactive = no such curve, though single readings can be large; an effect the other way counts as inactive or inconclusive.
# Key:
# [1] = qHTS of pediatric cancer cell lines to identify multiple opportunities for drug repurposing: Primary screen for RD cells (AID 1347104); details: RD rhabdomyosarcoma viability, CellTiter-Glo luminescence, 48 h; series mostly up to 46 µM; also: nearly all actives have a fitted effect of over 55% in size; also: potency is read from the fitted curve at half-maximal effect
# How it was run: (§1)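 Cells seeded at 500-1,000 cells/well in growth media, rested 5 hours at 37 degrees C, 5% CO2, then dosed; MIPE compounds at 11-point (from 0.78 nM) and NPC at 8-point (from 0.59 nM) final concentrations. Viability by CellTiter-Glo luminescence after 48 hours.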
# [2] = qHTS of pediatric cancer cell lines to identify multiple opportunities for drug repurposing: Primary screen for Rh30 cells (AID 1347107); details: Rh30 rhabdomyosarcoma viability, CellTiter-Glo luminescence, 48 h; series mostly up to 46 µM; also: nearly all actives have a fitted effect of over 75% in size
# How it was run: (§2)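 Viability after 48 h compound treatment at 37C, 500-1,000 cells/well, read as ATP luminescence with CellTiter-Glo. Primary screens used 11-point (MIPE, 0.78 nM-46 µM) or 8-point (NPC, 0.59 nM-46 µM) final concentrations; follow-up screens used 11-point dilutions.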
# [3] = qHTS of pediatric cancer cell lines to identify multiple opportunities for drug repurposing: Primary screen for Rh41 cells (AID 1347108); details: Rh41 rhabdomyosarcoma viability, CellTiter-Glo luminescence, 48 h; series mostly up to 46 µM; also: nearly all actives have a fitted effect of over 70% in size; also: potency is read from the fitted curve at half-maximal effect
# How it was run: as §1
# [4] = qHTS of pediatric cancer cell lines to identify multiple opportunities for drug repurposing: Primary screen for OHS-50 cells (AID 1347103); details: OHS-50 osteosarcoma viability, CellTiter-Glo luminescence, 48 h; series mostly up to 57.3 µM; also: nearly all actives have a fitted effect of over 40% in size; also: potency is read from the fitted curve at half-maximal effect
# How it was run: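 Cells (500-1,000/well) rested 5 h, then received compounds for 48 h; metabolically active cells were measured by CellTiter-Glo luminescence. Final concentrations spanned up to 46 µM (MIPE, 11-point) or 0.59 nM-46 µM (NPC, 8-point) in primary screens, 11-point in follow-ups.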
# [5] = qHTS of pediatric cancer cell lines to identify multiple opportunities for drug repurposing: Primary screen for control Hh wild type fibroblast cells (AID 1347106); details: Hh wild-type fibroblast viability, CellTiter-Glo luminescence, 48 h; series mostly up to 46 µM;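 also: a drop in luminescence marks cytotoxicity and a rise apparent proliferation; nearly all actives have a fitted effect of over 55% in size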
# How it was run: as §2
# [6] = qHTS of pediatric cancer cell lines to identify multiple opportunities for drug repurposing: Primary screen for Rh18 cells (AID 1347102); details: Rh18 rhabdomyosarcoma viability, CellTiter-Glo luminescence, 48 h; series mostly up to 46 µM; also: nearly all actives have a fitted effect of over 65% in size
# How it was run: as §2
# [7] = qHTS of pediatric cancer cell lines to identify multiple opportunities for drug repurposing: Primary screen for MG 63 (6-TG R) cells (AID 1347105); details: MG 63 (6-TG R) viability, CellTiter-Glo, 48 h; series mostly up to 46 µM; also: nearly all actives have a fitted effect of over 50% in size; also: potency is read from the fitted curve at half-maximal effect
# How it was run: as §1
smiles,measurement,setting,value
CNC(=O)c1c(-c2ccc(F)cc2)oc2cc(N(CCO)S(C)(=O)=O)c(C3CC3)cc12,Potency,[1],29.6 µM (active)
same,Potency,[2],inactive
same,Potency,[3],18.7 µM (active)
CCOC(=O)c1c(CSc2ccccc2)n(C)c2cc(Br)c(O)c(CN(C)C)c12,Potency,[4],27.3 µM (active)
same,Potency,[5],inactive
O=C(Nc1cccc(C(F)(F)F)c1)Nc1cc(S(=O)(=O)NC2CC2)ccc1-c1ccsc1,Potency,[6],inactive
same,Potency,[1],29.6 µM (active)
same,Potency,[5],inactive
CNC(=O)c1cc(COc2nnc(Nc3ccc(Cl)cc3)c3ccoc23)ccn1,Potency,[4],21.7 µM (active)
same,Potency,[7],23.5 µM (active)
same,Potency,[5],inactive
Cc1cnc(CNC(=O)c2c(=O)c3ccc(N4CCCN(C)CC4)nc3n3c2sc2ccccc23)cn1,Potency,[6],inactive
same,Potency,[4],inactive
same,Potency,[1],inactive
same,Potency,[5],inactive
same,Potency,[3],inactive
O=C(CCCN1CCN(c2ccc(F)cc2)CC1)NC1c2ccccc2CSc2ccccc21 (configuration not stated),Potency,[4],8.63 µM (active)
same,Potency,[5],inactive
Cc1ccc2c(c1)C(=O)[C@]1(O)CCN(c3ccccc3)C1=N2,Potency,[5],inactive
same,Potency,[2],inactive
CC(C)(O)CC(=O)NCCn1ccc2ncnc(Nc3ccc(Oc4cccc(C(F)(F)F)c4)c(Cl)c3)c21,Potency,[4],30.6 µM (active)
same,Potency,[1],18.7 µM (active)
same,Potency,[5],inactive
O=C(Nc1ccc(OC(F)(F)F)cc1)c1sccc1NCc1ccnc2ccccc12,Potency,[6],inactive
same,Potency,[5],inactive
same,Potency,[2],inactive
C[C@]12CC[C@@H]3c4ccc(O)cc4CC[C@H]3[C@H]1[C@@H](O)[C@@H](O)[C@H]2O,Potency,[6],inactive
same,Potency,[2],inactive
COc1ccc(-c2nc3ccc(C4=NNC(=O)CC4C)cc3[nH]2)cc1 (configuration not stated),Potency,[7],inactive
same,Potency,[2],inactive
CCNC(=O)CCCC=CC[C@@H]1[C@H](C=CC(O)CCc2ccccc2)[C@@H](O)C[C@@H]1O (some centres not stated),Potency,[6],inactive
same,Potency,[4],inactive
same,Potency,[2],inactive
CN(C)N=Nc1nc[nH]c1C(N)=O,Potency,[6],inactive
same,Potency,[7],inactive
same,Potency,[5],inactive
same,Potency,[3],inactive
CC=C(C(=CC)c1ccc(O)cc1)c1ccc(O)cc1,Potency,[6],inactive
same,Potency,[4],27.3 µM (active)
same,Potency,[7],18.7 µM (active)
same,Potency,[5],inactive
same,Potency,[2],inactive
N#Cc1ccc(Oc2ccc3c(c2)COB3O)cc1,Potency,[6],inactive
same,Potency,[1],inactive
same,Potency,[7],inactive
same,Potency,[5],inactive
same,Potency,[2],inactive
same,Potency,[3],inactive
CCCCC[C@H](O)C=C[C@H]1[C@H](O)CC(=O)[C@H]1CCCCCCC(=O)O,Potency,[6],inactive
same,Potency,[4],inactive
same,Potency,[7],inactive
same,Potency,[5],inactive
same,Potency,[2],inactive
Cc1ccc(C2=Nc3ccc(Cl)cc3OC2)cc1,Potency,[6],inactive
same,Potency,[4],inactive
same,Potency,[7],inactive
same,Potency,[5],inactive
c1ccc(CNc2nc(N3CCOc4ccccc43)nc3c2CCCC3)cc1,Potency,[6],inactive
same,Potency,[1],inactive
same,Potency,[7],inactive
same,Potency,[5],inactive
same,Potency,[2],inactive
